Assays:
Test in all cases: log2 ratio of Biotin-Ahx-Ub-VS probe labelling (fragment/DMSO); higher = less target engagement (more negative = stronger competition), active = hit call of the paper (q ≤ 0.05, log2 ratio ≤ -1)
Settings in all cases: compound concentration: 200 uM; treatment time: 3 h
ALG13 = target: T1, ALG13 (UniProt Q9NP73)
T1 sequence (whole entry): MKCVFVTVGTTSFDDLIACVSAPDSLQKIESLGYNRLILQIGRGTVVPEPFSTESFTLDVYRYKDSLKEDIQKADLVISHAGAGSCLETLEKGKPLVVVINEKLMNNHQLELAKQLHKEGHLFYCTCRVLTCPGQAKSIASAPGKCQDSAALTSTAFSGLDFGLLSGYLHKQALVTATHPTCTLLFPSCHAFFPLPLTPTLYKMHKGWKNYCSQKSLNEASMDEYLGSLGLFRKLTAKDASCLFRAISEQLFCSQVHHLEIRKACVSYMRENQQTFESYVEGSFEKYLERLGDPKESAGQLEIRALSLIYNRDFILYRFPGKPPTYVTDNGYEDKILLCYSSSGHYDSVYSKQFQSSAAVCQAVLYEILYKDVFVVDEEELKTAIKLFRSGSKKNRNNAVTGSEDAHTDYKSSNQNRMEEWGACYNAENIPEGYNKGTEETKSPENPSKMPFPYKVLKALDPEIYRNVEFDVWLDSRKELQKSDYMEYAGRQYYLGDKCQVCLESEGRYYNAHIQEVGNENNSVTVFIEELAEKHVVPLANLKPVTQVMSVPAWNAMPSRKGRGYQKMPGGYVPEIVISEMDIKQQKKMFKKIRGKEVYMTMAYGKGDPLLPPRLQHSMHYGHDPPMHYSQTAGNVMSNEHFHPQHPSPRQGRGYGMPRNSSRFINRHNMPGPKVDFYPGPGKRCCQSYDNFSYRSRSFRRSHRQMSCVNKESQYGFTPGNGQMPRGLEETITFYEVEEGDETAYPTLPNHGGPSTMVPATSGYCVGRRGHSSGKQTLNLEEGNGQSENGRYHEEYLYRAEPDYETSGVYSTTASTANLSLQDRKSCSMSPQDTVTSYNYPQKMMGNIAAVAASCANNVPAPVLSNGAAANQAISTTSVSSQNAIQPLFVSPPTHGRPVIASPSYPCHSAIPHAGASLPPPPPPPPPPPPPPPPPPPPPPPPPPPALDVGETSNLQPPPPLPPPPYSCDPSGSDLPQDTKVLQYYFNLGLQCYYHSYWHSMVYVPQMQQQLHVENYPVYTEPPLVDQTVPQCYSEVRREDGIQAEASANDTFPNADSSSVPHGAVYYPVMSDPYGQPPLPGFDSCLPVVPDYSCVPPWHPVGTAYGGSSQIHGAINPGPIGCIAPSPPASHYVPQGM
How it was run: (§1)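 Labelling with Biotin-Ahx-Ub-VS (0.5 µM final, 1 h) followed a 3 h triplicate treatment of HEK293T lysate (495 µg per sample, Tris/CHAPS/IGEPAL buffer with protease inhibitors) with fragment at 200 µM or vehicle. Labelled DUBs were NeutrAvidin-enriched, digested with LysC and trypsin, and run by diaPASEF LC-MS/MS. The values, average log2 fragment/vehicle ratios by unpaired t-test, come from global-median-normalised Spectronaut label-free quantities. Proteins with ≥2 unique peptides were used.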

ATXN3 = ATXN3 (UniProt P54252)
ATXN3, sequence (P54252 whole entry): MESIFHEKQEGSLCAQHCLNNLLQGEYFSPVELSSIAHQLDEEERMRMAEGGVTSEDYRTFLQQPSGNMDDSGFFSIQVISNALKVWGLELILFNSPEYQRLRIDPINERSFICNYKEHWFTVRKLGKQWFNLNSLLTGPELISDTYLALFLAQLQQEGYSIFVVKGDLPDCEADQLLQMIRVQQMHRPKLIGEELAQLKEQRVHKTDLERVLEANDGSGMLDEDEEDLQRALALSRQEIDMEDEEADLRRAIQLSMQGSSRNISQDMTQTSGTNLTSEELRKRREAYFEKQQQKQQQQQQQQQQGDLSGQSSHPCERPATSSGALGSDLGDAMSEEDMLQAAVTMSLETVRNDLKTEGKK
How it was run: as §1

BAP1 = target: T2, BAP1 (UniProt Q92560)
T2 sequence (whole entry): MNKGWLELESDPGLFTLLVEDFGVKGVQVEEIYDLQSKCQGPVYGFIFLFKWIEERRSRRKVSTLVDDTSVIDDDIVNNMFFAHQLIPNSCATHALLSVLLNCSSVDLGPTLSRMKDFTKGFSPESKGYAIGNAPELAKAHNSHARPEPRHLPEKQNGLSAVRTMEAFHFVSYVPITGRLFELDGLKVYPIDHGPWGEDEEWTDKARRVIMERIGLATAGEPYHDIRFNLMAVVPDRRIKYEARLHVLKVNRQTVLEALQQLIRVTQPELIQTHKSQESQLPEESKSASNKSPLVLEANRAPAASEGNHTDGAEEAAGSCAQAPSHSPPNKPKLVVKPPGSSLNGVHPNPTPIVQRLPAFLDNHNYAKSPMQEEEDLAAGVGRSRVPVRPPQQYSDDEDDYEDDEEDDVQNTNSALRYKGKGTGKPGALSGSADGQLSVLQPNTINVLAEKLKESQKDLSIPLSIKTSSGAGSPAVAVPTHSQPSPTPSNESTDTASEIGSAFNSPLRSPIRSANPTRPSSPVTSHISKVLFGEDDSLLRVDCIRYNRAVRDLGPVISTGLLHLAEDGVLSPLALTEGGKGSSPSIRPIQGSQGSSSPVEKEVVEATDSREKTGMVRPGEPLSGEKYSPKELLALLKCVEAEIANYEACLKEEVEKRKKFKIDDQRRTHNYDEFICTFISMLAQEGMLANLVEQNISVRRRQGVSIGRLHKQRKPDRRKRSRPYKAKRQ
How it was run: as §1

EIF3F = EIF3F (UniProt O00303)
EIF3F, sequence (O00303 whole entry): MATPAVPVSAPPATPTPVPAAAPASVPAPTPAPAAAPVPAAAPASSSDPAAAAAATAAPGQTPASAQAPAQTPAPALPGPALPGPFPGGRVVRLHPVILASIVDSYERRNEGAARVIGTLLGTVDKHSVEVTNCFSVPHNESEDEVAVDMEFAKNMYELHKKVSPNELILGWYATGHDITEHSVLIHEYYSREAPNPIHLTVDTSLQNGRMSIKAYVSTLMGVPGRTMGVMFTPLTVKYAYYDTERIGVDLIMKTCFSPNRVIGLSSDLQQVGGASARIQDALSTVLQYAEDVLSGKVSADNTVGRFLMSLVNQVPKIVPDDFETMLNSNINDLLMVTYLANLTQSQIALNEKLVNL
How it was run: as §1

EIF3H = EIF3H (UniProt O15372)
EIF3H, sequence (O15372 whole entry): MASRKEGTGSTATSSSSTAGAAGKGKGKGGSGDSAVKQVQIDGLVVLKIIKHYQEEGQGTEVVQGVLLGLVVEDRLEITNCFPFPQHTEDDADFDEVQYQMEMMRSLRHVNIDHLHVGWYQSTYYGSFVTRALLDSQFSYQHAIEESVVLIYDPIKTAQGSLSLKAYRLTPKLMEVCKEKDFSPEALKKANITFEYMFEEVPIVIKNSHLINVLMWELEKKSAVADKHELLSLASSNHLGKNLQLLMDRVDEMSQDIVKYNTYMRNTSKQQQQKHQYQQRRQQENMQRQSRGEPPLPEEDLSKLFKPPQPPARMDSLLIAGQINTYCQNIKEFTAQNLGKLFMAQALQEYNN
How it was run: as §1

FAM105A = target: T3, FAM105A (UniProt Q9NUU6)
T3 sequence (whole entry): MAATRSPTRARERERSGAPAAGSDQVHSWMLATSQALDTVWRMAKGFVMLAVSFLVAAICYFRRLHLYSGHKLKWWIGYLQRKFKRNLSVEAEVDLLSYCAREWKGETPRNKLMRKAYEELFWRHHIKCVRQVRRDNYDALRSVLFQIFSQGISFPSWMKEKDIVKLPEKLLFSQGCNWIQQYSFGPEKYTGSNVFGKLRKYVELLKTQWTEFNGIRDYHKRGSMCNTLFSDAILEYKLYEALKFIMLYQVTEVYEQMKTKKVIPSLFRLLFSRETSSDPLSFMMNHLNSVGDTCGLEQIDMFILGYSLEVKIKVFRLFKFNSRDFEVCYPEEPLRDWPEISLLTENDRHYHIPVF
How it was run: as §1

OTUB1 = OTUB1 (UniProt Q96FW1)
OTUB1, sequence (Q96FW1 whole entry): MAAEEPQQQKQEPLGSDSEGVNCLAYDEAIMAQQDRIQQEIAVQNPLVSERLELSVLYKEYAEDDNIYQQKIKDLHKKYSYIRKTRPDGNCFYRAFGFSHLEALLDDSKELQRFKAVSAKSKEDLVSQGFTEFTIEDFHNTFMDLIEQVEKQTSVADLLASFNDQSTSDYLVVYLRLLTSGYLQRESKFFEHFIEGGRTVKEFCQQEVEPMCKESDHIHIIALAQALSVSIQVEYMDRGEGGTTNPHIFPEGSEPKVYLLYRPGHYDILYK
How it was run: as §1

OTUD4 = target: T4, OTUD4 (UniProt Q01804)
T4 sequence (whole entry): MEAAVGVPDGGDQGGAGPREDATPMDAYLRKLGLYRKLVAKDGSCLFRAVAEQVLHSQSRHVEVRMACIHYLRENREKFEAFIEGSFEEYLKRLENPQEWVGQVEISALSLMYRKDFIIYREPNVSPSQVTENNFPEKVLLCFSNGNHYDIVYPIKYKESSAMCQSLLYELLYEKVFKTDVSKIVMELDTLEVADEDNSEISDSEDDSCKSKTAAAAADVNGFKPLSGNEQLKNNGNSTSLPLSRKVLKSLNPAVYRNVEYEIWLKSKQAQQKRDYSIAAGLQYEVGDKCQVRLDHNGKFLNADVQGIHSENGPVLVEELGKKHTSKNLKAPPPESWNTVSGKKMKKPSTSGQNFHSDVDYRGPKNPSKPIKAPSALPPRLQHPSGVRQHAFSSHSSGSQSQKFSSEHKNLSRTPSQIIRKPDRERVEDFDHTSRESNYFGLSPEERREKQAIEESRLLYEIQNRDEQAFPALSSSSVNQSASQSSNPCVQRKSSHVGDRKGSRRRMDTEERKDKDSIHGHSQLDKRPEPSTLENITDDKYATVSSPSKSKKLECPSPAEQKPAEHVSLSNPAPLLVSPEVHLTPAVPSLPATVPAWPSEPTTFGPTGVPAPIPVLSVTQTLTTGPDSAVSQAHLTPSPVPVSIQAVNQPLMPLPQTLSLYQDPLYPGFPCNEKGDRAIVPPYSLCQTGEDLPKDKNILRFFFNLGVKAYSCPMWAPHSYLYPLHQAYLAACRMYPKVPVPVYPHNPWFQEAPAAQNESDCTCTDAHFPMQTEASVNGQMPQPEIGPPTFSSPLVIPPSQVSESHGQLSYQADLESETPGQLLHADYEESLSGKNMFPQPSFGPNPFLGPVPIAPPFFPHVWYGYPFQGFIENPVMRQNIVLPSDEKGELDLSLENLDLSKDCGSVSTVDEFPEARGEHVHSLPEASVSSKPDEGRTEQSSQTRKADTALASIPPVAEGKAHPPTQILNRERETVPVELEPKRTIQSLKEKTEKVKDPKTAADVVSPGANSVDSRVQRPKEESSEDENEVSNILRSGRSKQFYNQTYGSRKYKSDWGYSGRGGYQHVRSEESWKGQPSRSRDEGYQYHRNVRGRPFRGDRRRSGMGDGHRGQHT
How it was run: as §1

OTUD5 = target: T5, OTUD5 (UniProt Q96G74)
T5 sequence (whole entry): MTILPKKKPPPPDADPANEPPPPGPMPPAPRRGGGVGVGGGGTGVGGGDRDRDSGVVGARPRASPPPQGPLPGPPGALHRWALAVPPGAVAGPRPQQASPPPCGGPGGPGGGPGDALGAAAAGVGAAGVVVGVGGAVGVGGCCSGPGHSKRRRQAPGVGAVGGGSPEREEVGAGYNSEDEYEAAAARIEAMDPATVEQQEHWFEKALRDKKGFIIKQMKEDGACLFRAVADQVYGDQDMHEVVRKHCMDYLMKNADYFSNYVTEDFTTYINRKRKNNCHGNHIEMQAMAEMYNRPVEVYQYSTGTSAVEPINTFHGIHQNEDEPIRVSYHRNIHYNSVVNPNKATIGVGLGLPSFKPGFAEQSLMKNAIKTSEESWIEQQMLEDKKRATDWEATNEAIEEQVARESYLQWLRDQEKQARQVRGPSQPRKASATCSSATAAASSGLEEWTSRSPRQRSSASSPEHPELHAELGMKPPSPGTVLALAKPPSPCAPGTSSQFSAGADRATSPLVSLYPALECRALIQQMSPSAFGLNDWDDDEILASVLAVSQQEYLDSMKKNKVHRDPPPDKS
How it was run: as §1

Measured: log2 ratio of Biotin-Ahx-Ub-VS probe labelling

NC(=O)C(Cc1ccccc1)NC(=O)CCl (centres undefined)
active: BAP1 -2.01
inactive: ALG13 0.0325 | ATXN3 -0.279 | EIF3F 0.127 | EIF3H -0.254 | FAM105A -0.0569 | OTUB1 0.128 | OTUD4 -0.451 | OTUD5 -0.216

Source: the supplement of paper PMC11732987, “Enantioselective OTUD7B fragment discovery through chemoproteomics screening and high-throughput optimisation” (Communications Chemistry, 2025)
